{"source": "PubChem BioAssay (NCATS)", "note": "Records with an inconclusive call do not appear. The source made the active and inactive calls. Calls come from the whole dose curve; as a rule, active = well fitted inhibition curve with a large enough effect; inconclusive = small, poorly fitted or top-dose-only effect; inactive = flat fitted curve, though single readings scatter. *1 amine or outer side, *2 acyl side, *3 side chain or, on linkers, in order; H or OH if unused. Where a SMILES comes first, the peptide text is derived from it. Bridges are numbered along the chain shown (N, C = ends). [ ]: non-standard residue; d: D form. The star is where a group is joined. pTerphenylCO(4''-OnC5H11) = CCCCCOc1ccc(-c2ccc(-c3ccc(C(=O)*)cc3)cc2)cc1; Orn(4R-OH,5R-OH) = O=C([C@H](C[C@@H](O)[C@@H](O)N[*:3])N[*:1])[*:2]; hTyr(3S-OH,4S-OH) = N[C@H](C(=O)O)[C@H](O)[C@@H](O)c1ccc(O)cc1; Pro(3S-OH,4S-Me) = C[C@H]1CN[C@H](C(=O)O)[C@H]1O; Hyp = O=C(O)[C@@H]1C[C@@H](O)CN1"}
{"target": "Calcium and integrin-binding protein 1 (Homo sapiens) (UniProt Q99828)", "sequence (Q99828 whole entry, looked up)": "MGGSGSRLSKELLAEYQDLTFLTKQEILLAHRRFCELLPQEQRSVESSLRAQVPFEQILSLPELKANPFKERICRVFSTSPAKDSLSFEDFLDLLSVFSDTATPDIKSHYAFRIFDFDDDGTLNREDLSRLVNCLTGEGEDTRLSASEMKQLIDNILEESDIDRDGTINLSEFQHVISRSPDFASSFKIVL", "assay": "Primary qHTS for Identification of Calcium Integrin Binding Protein 1 (CIB1) Competitor (AID 1508620);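 note: GST tagged CIB1 binding a fluorescein labelled alphaIIb integrin peptide tracer; top concentration of the series differs between compounds; % is set by controls: 0 for no effect and ±100 for the full control effect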", "conditions": "CIB1-GST / FITC-alphaIIb peptide fluorescence polarization; series mostly up to 114 µM; activity change, negative = inhibition: at the top concentration", "summary_of_the_method": "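Fluorescence polarization competition: CIB1-GST (1 uM final) preincubated with compound 15 min at room temperature, then FITC-labeled alphaIIb peptide (100 nM final) added for another 15 min. Polarization read at Ex 480/Em 540.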"}
{"molecule": "CCCCCOc1ccc(-c2ccc(-c3ccc(C(=O)N[C@H]4C[C@@H](O)[C@@H](O)NC(=O)[C@@H]5[C@@H](O)[C@@H](C)CN5C(=O)[C@H]([C@@H](C)O)NC(=O)[C@H]([C@H](O)[C@@H](O)c5ccc(O)cc5)NC(=O)[C@@H]5C[C@@H](O)CN5C(=O)[C@H]([C@@H](C)O)NC4=O)cc3)cc2)cc1", "note": "({pTerphenylCO(4''-OnC5H11)}-[Orn(4R-OH,5R-OH)]T[Hyp][hTyr(3S-OH,4S-OH)]T[Pro(3S-OH,4S-Me)]; lactam 1-C)", "activity change, negative = inhibition": "4.44% [at 57.7 µM] (inactive)"}
{"molecule": "C=CC(=O)N1CCCN(c2cc(NCCC(=O)O)nc(-c3ccccn3)n2)CC1", "activity change, negative = inhibition": "-18.6% (inactive)"}
{"molecule": "COc1cc(CCO)ccc1O[C@@H]1O[C@H](CO)[C@@H](O)[C@H](O)[C@H]1O", "activity change, negative = inhibition": "-6.76% [at 57.7 µM] (inactive)"}
{"molecule": "CC(=O)OC[C@]12[C@H](OC(C)=O)[C@H](OC(=O)c3ccccc3)[C@@H]3[C@@H](OC(C)=O)[C@]1(OC3(C)C)[C@H](C)C[C@H](OC(C)=O)[C@@H]2OC(=O)c1ccccc1", "activity change, negative = inhibition": "2.56% [at 30.2 µM] (inactive)"}
{"molecule": "O=C(NCc1ccccc1-c1ccccc1C(=O)NCCc1ccccn1)OCc1ccccc1", "activity change, negative = inhibition": "1.74% (inactive)"}
{"molecule": "O=S(=O)(NCc1ccccn1)c1ccc(Br)c2ccccc12", "activity change, negative = inhibition": "1.24% (inactive)"}
{"molecule": "CN(C)C(=O)COC(=O)c1cc(-c2ccc(C3CCNCC3)cc2)c2ccc(-c3ccc(C(F)(F)F)cc3)cc2c1", "activity change, negative = inhibition": "-6.52% (inactive)"}
{"molecule": "COC(=O)c1cc2c(C(F)(F)F)cc(-c3ccccc3)cc2n1O", "activity change, negative = inhibition": "-13.3% (inactive)"}
{"molecule": "COc1ccccc1OCCN1CC(COc2cccc3[nH]c4ccccc4c23)OCC1=O", "note": "(stereo not given)", "activity change, negative = inhibition": "-5.72% (inactive)"}
{"molecule": "C/C(=C\\Cc1c(O)c(Cl)c(C)c(C=O)c1O)CC/C=C(\\C)[C@H]1CC(=O)C(C)(C)O1", "activity change, negative = inhibition": "-1.24% [at 57.7 µM] (inactive)"}
